Experimental findings from PubChem BioAssay (NCATS) are described below.

Results filed as inconclusive are left out. Active and inactive are the calls of the source. Unless noted, the call rests on the fitted dose curve; in most records, active means well fitted curve in the direction sought with a large enough effect; inconclusive means small, poorly fitted or top-dose-only effect, or another doubt; inactive means no such curve, though single readings can be large; an effect the other way counts as inactive or inconclusive.

The nature of assay [1]: qHTS for Inhibitors of the Functional Ribonucleoprotein Complex (vRNP) of Lassa (LASV) Arenavirus: LASV Primary Screen - GLuc reporter signal (AID 1347082; calls by dose curve; tested in HEK293 reporter line; further: series mostly up to about 57 µM; nearly all actives have a fitted effect of over 60% in size).
A short description of assay [2]: qHTS for Inhibitors of the Functional Ribonucleoprotein Complex (vRNP) of Lassa (LASV) Arenavirus: Viability assay - alamar blue signal for LASV Primary Screen (AID 1347083; calls by dose curve; tested in HEK293 reporter line; further: series mostly up to about 57 µM; nearly all actives have a fitted effect of over 80% in size).
Assay [3] can be described thus: qHTS for Inhibitors of the Functional Ribonucleoprotein Complex (vRNP) of Lymphocytic Choriomeningitis Arenaviruses (LCMV): Viability assay - alamar blue signal for LCMV Primary Screen (AID 1347085; calls by dose curve; tested in HEK293 reporter line; further: series mostly up to about 57 µM; nearly all actives have a fitted effect of over 80% in size).
Assay [4] addresses Nucleoprotein (Lymphocytic choriomeningitis virus (strain Armstrong)) (UniProt P09992). As to the kind of experiment: qHTS for Inhibitors of the Functional Ribonucleoprotein Complex (vRNP) of Lymphocytic Choriomeningitis Arenaviruses (LCMV): LCMV Primary Screen - GLuc reporter signal (AID 1347086; calls by dose curve; further: series mostly up to about 57 µM; nearly all actives have a fitted effect of over 70% in size).
Assay [5] can be described thus: qHTS of pediatric cancer cell lines to identify multiple opportunities for drug repurposing: Primary screen for TC32 cells (AID 1347089). Further: nearly all actives have a fitted effect of over 60% in size. In short, it runs like this: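 Luminescent CellTiter-Glo read-out of metabolically active TC32 cells after 48 h compound exposure. Primary: MIPE 11-point, 0.78 nM–46 µM; NPC 8-point, 0.59 nM–46 µM. Confirmatory: 11-point dilutions.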

Assay [6] can be described thus: qHTS of pediatric cancer cell lines to identify multiple opportunities for drug repurposing: Primary screen for DAOY cells (AID 1347090). Further: nearly all actives have a fitted effect of over 55% in size. Further: potency means the concentration at half of the fitted maximal effect. Summed up: (§1)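 Viability measured as metabolically active cells via CellTiter-Glo luminescence following 48 hours of compound exposure, 11-point dilutions in confirmatory testing. 500-1,000 cells/well plated 5 hours before dosing; controls were DMSO and 2.3 µM bortezomib.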

The nature of assay [7]: qHTS of pediatric cancer cell lines to identify multiple opportunities for drug repurposing: Primary screen for SJ-GBM2 cells (AID 1347091). Summed up: as §1
A short description of assay [8]: qHTS of pediatric cancer cell lines to identify multiple opportunities for drug repurposing: Primary screen for A673 cells (AID 1347092). Further: nearly all actives have a fitted effect of over 45% in size. Further: potency means the concentration at half of the fitted maximal effect. Summed up:
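A673 cells (500-1,000 cells/well in growth media) were pre-incubated 5 h at 37 degrees C, then exposed to compounds for 48 h. Viability was read as CellTiter-Glo luminescence; concentration-response curves came directly from the primary screen.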

A short description of assay [9]: qHTS of pediatric cancer cell lines to identify multiple opportunities for drug repurposing: Primary screen for SK-N-MC cells (AID 1347093). Further: series mostly up to about 46 µM. Summed up: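 Metabolically active cells were quantified by ATP-dependent luminescence (CellTiter-Glo, 15 min at room temperature) following 48 h treatment. Cells had been plated at 500-1,000 per well and settled for 5 h beforehand.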

A short description of assay [10]: qHTS of pediatric cancer cell lines to identify multiple opportunities for drug repurposing: Primary screen for BT-37 cells (AID 1347094). Further: series mostly up to about 57 µM. Summed up:
(§2)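 Plated cells (500-1,000 per well, growth media) were allowed to settle for 5 hours, treated with compound dilutions for 48 hours, then lysed with CellTiter-Glo for 15 min at room temperature before luminescence reading.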

The nature of assay [11]: qHTS of pediatric cancer cell lines to identify multiple opportunities for drug repurposing: Primary screen for U-2 OS cells (AID 1347096). Further: nearly all actives have a fitted effect of over 50% in size. Summed up: (§3)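 Viability after 48 h compound treatment at 37C, 500-1,000 cells/well, read as ATP luminescence with CellTiter-Glo. Primary screens used 11-point (MIPE, 0.78 nM-46 µM) or 8-point (NPC, 0.59 nM-46 µM) final concentrations; follow-up screens used 11-point dilutions.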

Assay [12] is described as follows: qHTS of pediatric cancer cell lines to identify multiple opportunities for drug repurposing: Primary screen for Saos-2 cells (AID 1347097). Further: nearly all actives have a fitted effect of over 40% in size. Summed up:
as §2

Assay [13] can be described thus: qHTS of pediatric cancer cell lines to identify multiple opportunities for drug repurposing: Primary screen for SK-N-SH cells (AID 1347098). Further: nearly all actives have a fitted effect of over 65% in size. Further: potency means the concentration at half of the fitted maximal effect. In short, it runs like this:
(§4)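 Cells (500-1,000/well) rested 5 h, then received compounds for 48 h; metabolically active cells were measured by CellTiter-Glo luminescence. Final concentrations spanned up to 46 µM (MIPE, 11-point) or 0.59 nM-46 µM (NPC, 8-point) in primary screens, 11-point in follow-ups.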

Assay [14] can be described thus: qHTS of pediatric cancer cell lines to identify multiple opportunities for drug repurposing: Primary screen for NB1643 cells (AID 1347099). Further: nearly all actives have a fitted effect of over 50% in size. Summed up:
as §2

The nature of assay [15]: qHTS of pediatric cancer cell lines to identify multiple opportunities for drug repurposing: Primary screen for LAN-5 cells (AID 1347100). Summed up: as §3
The nature of assay [16]: qHTS of pediatric cancer cell lines to identify multiple opportunities for drug repurposing: Primary screen for BT-12 cells (AID 1347101). Further: nearly all actives have a fitted effect of over 25% in size. Summed up:
as §4

Assay [17] is described as follows: qHTS of pediatric cancer cell lines to identify multiple opportunities for drug repurposing: Primary screen for Rh18 cells (AID 1347102). Further: nearly all actives have a fitted effect of over 65% in size. Summed up:
as §3

A short description of assay [18]: qHTS of pediatric cancer cell lines to identify multiple opportunities for drug repurposing: Primary screen for NB-EBc1 cells (AID 1347095). In short, it runs like this:
as §2

Sequence of Nucleoprotein (Lymphocytic choriomeningitis virus (strain Armstrong)) (P09992 whole entry, looked up): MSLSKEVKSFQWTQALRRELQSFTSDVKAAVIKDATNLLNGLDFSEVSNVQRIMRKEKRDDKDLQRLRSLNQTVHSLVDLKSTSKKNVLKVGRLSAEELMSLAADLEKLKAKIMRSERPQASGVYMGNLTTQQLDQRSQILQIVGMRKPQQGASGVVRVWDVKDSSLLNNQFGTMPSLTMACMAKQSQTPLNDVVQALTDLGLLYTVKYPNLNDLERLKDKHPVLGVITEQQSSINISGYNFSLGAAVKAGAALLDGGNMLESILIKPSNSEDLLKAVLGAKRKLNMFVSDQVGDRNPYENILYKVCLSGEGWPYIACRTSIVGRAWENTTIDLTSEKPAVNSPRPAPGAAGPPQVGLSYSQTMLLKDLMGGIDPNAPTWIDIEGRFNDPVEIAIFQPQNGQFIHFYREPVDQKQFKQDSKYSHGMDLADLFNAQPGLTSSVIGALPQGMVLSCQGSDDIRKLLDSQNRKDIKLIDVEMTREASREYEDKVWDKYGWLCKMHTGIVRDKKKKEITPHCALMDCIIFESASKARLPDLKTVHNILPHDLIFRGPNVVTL

For the compound `C#C[C@]1(O)C=C[C@H]2[C@@H]3CCC4=CC(=O)CC[C@@H]4[C@H]3CC[C@@]21CC`, the Potency entry in [1], in [2], in assay [3], in [4], in assay [5] and in assay [6] was “inactive” in each case. The Potency entry in assay [7], in [8], in assay [9], in assay [10], in [11] and in assay [12] was “inactive” in each case. Moreover, the Potency result in assay [13], in assay [14], in assay [15], in assay [16] and in assay [17] was “inactive” in each case.
Regarding `Nc1ccc(N)cc1`, the Potency result in assay [1], in assay [2], in assay [3], in assay [4], in assay [5] and in assay [6] was “inactive” each time. Further, the Potency entry in assay [7], in [10], in assay [11], in assay [16] and in [17] was “inactive” in each case. Further, the Potency in assay [8] is 21.1 µM (active).
In the case of `CCC(=O)O[C@H]1CC[C@H]2[C@@H]3CCC4=CC(=O)CC[C@]4(C)[C@H]3CC[C@]12C`, the Potency result in assay [1], in assay [2], in assay [3], in assay [4], in [5] and in assay [6] was “inactive” in each case. For the same compound, the Potency result in [7], in assay [8], in [10], in assay [18], in assay [11] and in assay [12] was “inactive” in each case. The Potency entry in [14], in assay [16] and in assay [17] was “inactive” each time.
For `CCN(CC)Cc1nccn1-c1ccc([N+](=O)[O-])cc1C(=O)c1ccccc1Cl`, the Potency entry in [1], in assay [2], in assay [3], in assay [4], in [5] and in assay [6] was “inactive” each time. In addition, the Potency entry in [7], in [8], in assay [10], in [18], in assay [11] and in [12] was “inactive” in each case. Besides, the Potency entry in [13], in [14], in assay [15], in assay [16] and in [17] was “inactive” throughout.
`CC[C@H]1C[C@@H]2C[C@H]3c4[nH]c5ccc(OC)cc5c4CCN(C2)[C@@H]13`: the Potency entry in [1], in assay [2], in assay [3], in assay [4], in assay [5] and in assay [7] was “inactive” throughout. Besides, the Potency result in [18], in [11], in assay [14] and in assay [17] was “inactive” each time. Moreover, the Potency in assay [6] was 37.8 µM (active); in [13], 30.9 µM (active).
As to `CN1C(=O)CN=C(c2ccccc2)c2cc([N+](=O)[O-])ccc21`, the Potency entry in [1], in assay [2], in [3], in assay [4], in assay [5] and in assay [6] was “inactive” in each case. Also, the Potency result in assay [7], in assay [8], in assay [10], in assay [18], in assay [11] and in [12] was “inactive” throughout. The Potency result in assay [13], in [14], in assay [15] and in assay [17] was “inactive” in each case.
On to `CCC1(CC)C(=O)NC(=O)NC1=O`, for which the Potency result in assay [1], in [2], in assay [3], in assay [4], in [5] and in assay [6] was “inactive” throughout. Moreover, the Potency entry in assay [7], in assay [8], in assay [10], in [18], in assay [11] and in assay [13] was “inactive” in each case. Besides, the Potency entry in assay [14], in assay [15] and in assay [17] was “inactive” throughout.
For the compound `CN1C(=O)CN=C(c2ccccc2)c2cc(Cl)ccc21`, the Potency result in [1], in [2], in assay [3], in assay [4], in assay [5] and in assay [6] was “inactive” throughout. For the same compound, the Potency entry in [7], in assay [9], in [10], in [18], in assay [11] and in assay [12] was “inactive” each time. The Potency result in [13] and in assay [15] was “inactive” each time.
On to `CCc1cc(OC)c(C[C@H](C)N)cc1OC`, for which the Potency entry in assay [1], in assay [2], in assay [3], in assay [4], in assay [5] and in [6] was “inactive” throughout. Also, the Potency result in [7], in assay [10], in assay [18], in assay [11], in assay [12] and in [14] was “inactive” in each case. For the same compound, the Potency entry in [15] and in assay [17] was “inactive” throughout.
